High-throughput results from PubChem BioAssay.
In the library only some 7.6% were active in any assay of this set; here they are far more common.
Giardia kill – Small Molecules that selectively kill Giardia lamblia: qHTS; Giardia lamblia trophozoite viability; activity change, % at 7.66 µM, hits read low; 0.15% of 340,000 active; AID 540267, 2011; in the data active = activity change below about -80%; inconclusive = between about -30% and that limit;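 also: parasites exposed to compound for two days anaerobically before the ATP read; % is scaled to controls: 0 for no effect and ±100 for the full control effect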
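Luminescent ATP signal served as the viability read-out, measured 15-30 min after adding ATP detection reagent to trophozoites that had been incubated with compounds for 48 hrs at 37 deg C anaerobically at 100 cells/well.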
ELG1 DNA repair – qHTS screen for small molecules that inhibit ELG1-dependent DNA repair in human embryonic kidney (HEK293T) cells expressing luciferase-tagged ELG1. HEK293T ELG1-luciferase reporter, luminescence, 16 h; DNA damage induced by 5-fluorouridine. Potency, µM (highest dose often 46.1 µM), for inactives: at the highest dose activity change, negative = inhibition, usual class: inhibitors. 2.3% of 330,000 active; also: potency is read from the fitted curve at half-maximal effect; % is scaled to controls: 0 for no effect and ±100 for the full control effect; nearly all actives have a fitted effect of over 55% in size
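Cells (2,000 per well) received 5-fluorouridine plus test compound or DMSO and were incubated 16 hr at 37 °C, 5% CO2. Luciferase activity was read by luminescence 30 min after ONE-Glo addition; signal suppression marked inhibition of damage-induced ELG1 function.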
RORgamma inh – qHTS for inhibitors of ROR gamma transcriptional activity; 5.4% of 310,000 active; Drosophila S2 Gal4-RORgamma UAS-luciferase reporter, 20 h; AID 2551, 2010; Nuclear receptor ROR-gamma (Mus musculus), P51450; Potency, µM (doses to about 53.6 µM), without a hit: at the highest dose activity change, negative = inhibition, actives largely listed as inhibitors; also: potency is read from the fitted curve at half-maximal effect; % is scaled to controls: 0 for no effect and ±100 for the full control effect; nearly all actives have a fitted effect of over 60% in size
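Stably transfected Drosophila Schneider cells are the test system, with ROR gamma fused to Gal4 and luciferase under UAS control; luminescence is read after 20 hr of 700 uM copper sulfate induction at ambient temperature.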
p53 reactivator – qHTS assay for re-activators of p53 using a Luc reporter | H1299 p53-A138V BP100-luciferase reporter, luminescence, 24 h | Potency, µM (series often up to 92.2 µM), inactives show at the top dose activity change, positive = activation, actives largely listed as activators | 0.063% of 320,000 active | AID 504706, 2011; also: potency is read from the fitted curve at half-maximal effect; % of control where 0% means no effect; nearly all actives have a fitted effect of over 45% in size
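p53-null H1299 cells stably carrying temperature-sensitive p53-A138V and a BP100-luciferase reporter were pinned with compounds (4-point, 1:5 series) and held 24 hrs at 37 deg C. Luminescence was read 10 min after detection reagent.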
BRCA1 expr up – qHTS Assay to Identify Small Molecule Activators of BRCA1 Expression | Potency, µM (series often up to 46.1 µM), for inactives: at the highest dose activation, hits mostly activators | MCF7-BRCA1-FFLuc reporter, luminescence, 48 h; response scale: scaled: vehicle 0%, 10 µM genistein 100% | AID 624202, 2012 | 1.1% of 380,000 active; also: potency is read from the fitted curve at half-maximal effect; nearly all actives have a fitted effect of over 80% in size
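Luminescence from a BRCA1-driven firefly luciferase in MCF7 cells was the read-out, taken 15 min after substrate addition following 48 h compound exposure at 37 °C. Data were normalized to a 10 microM genistein control and DMSO vehicle.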
Gal4-VP16 FLuc – VP16 counterscreen qHTS for inhibitors of ROR gamma transcriptional activity. Drosophila S2 Gal4-VP16 UAS-luciferase, luminescence, 20 h. 3.5% of 310,000 active. Potency, µM (highest dose often 53.6 µM), without a hit: top-dose activity, negative = inhibition, most hits filed as inhibitors;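 also: Gal4-VP16 expression switched on by copper sulfate through the metallothionein promoter; potency is read from the fitted curve at half-maximal effect; % is scaled to controls: 0 for no effect and ±100 for the full control effect; nearly all actives have a fitted effect of over 50% in size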
ELG1 FLuc counter – qHTS screen for small molecules that inhibit ELG1-dependent DNA repair: Hit Confirmation in Cell-Based Luciferin Assay; shares compounds with ELG1 DNA repair; cell-free firefly luciferase luminescence counter-screen, ViewLux; Potency, µM (doses to about 46.1 µM), inactives show at the highest dose activity change, negative = inhibition, usual class: inhibitors; 3% of 350 active; AID 624247, 2012; also: potency is read from the fitted curve at half-maximal effect; % is scaled to controls: 0 for no effect and ±100 for the full control effect
ELG1-Luc inh – HTS assay for small molecules that inhibit ELG1-dependent DNA repair in human embryonic kidney (HEK293T) cells expressing luciferase-tagged ELG1: Hit Confirmation; HEK293T ELG1-luciferase levels, luminescence; cells co-treated with 5-fluorouridine; 68% of 670 active; AID 624248, 2012; Potency, µM (doses to about 46.1 µM), without a hit: at the highest dose activity change, negative = inhibition, hits mostly inhibitors; shares compounds with ELG1 DNA repair; also: potency is read from the fitted curve at half-maximal effect; % is scaled to controls: 0 for no effect and ±100 for the full control effect; nearly all actives have a fitted effect of over 55% in size
Target sequence (Q96QE3 whole entry, looked up): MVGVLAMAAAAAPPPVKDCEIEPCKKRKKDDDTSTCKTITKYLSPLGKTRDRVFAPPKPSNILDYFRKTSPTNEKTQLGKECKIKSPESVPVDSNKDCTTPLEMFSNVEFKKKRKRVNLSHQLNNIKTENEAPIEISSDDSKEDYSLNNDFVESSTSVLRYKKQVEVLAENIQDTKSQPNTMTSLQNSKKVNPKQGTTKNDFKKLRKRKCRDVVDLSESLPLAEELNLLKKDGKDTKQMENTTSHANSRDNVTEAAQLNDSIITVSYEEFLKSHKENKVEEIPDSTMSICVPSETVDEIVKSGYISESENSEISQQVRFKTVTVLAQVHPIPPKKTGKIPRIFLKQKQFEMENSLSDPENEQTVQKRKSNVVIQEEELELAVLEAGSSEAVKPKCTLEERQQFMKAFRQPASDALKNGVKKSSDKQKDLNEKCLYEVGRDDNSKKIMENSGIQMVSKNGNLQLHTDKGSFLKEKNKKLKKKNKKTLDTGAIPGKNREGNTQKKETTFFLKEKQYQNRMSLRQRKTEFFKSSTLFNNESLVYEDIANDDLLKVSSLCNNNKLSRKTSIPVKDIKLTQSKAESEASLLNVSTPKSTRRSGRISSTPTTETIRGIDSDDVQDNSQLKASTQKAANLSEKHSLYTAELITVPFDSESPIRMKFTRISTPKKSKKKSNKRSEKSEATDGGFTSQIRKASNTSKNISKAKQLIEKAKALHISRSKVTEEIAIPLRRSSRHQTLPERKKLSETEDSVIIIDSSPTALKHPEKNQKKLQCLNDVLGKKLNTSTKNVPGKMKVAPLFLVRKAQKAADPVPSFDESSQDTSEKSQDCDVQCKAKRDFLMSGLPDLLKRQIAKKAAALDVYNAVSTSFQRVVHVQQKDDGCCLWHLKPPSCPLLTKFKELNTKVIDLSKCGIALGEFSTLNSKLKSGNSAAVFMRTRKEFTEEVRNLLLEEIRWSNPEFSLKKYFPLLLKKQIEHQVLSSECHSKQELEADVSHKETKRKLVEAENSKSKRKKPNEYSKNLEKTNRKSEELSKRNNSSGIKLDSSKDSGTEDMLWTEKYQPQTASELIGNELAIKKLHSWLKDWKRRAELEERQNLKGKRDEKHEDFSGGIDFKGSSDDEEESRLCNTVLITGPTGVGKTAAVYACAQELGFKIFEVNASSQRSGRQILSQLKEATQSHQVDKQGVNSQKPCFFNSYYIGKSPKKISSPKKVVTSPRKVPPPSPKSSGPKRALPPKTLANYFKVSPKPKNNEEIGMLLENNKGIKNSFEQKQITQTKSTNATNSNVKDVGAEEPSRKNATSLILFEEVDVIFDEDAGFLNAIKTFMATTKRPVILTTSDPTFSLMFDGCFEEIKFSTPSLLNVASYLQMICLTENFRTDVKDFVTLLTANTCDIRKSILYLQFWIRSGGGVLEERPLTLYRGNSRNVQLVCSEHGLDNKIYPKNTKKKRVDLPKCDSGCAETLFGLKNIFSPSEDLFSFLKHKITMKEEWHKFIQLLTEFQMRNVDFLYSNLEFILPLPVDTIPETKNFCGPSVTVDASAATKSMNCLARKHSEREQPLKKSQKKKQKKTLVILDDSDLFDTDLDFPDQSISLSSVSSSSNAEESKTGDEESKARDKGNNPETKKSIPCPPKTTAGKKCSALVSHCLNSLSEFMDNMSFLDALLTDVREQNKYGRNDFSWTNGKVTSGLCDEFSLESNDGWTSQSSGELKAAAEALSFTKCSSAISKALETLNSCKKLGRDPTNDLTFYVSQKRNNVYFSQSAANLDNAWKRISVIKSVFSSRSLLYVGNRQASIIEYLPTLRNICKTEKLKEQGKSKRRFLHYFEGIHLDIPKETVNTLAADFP
ELG1-Luc MMS – confirmation of human ELG1 repair inhibitors, MMS stimulated; HEK293T luciferase-tagged ELG1 level, MMS stimulated; AID 624249; shares compounds with ELG1 DNA repair; Potency, µM (highest dose often 46.1 µM), for inactives: top-dose activity change, negative = inhibition, actives largely listed as inhibitors; 53% of 670 active; also: potency is read from the fitted curve at half-maximal effect; % is scaled to controls: 0 for no effect and ±100 for the full control effect; nearly all actives have a fitted effect of over 60% in size
ELG1 5FU viab – qHTS screen for small molecules that inhibit ELG1-dependent DNA repair: Hit Confirmation with 5FU Viability; 670 tested, under 10 active; cell viability with 5-FU, ELG1-dependent repair; shares compounds with ELG1 DNA repair; Potency, µM (top dose mostly 46.1 µM), without a hit: at the highest dose activity change, negative = viability loss, most hits filed as cytotoxic; AID 624250, 2012;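 also: ELG1-luc HEK293T cells cotreated with 5-fluorouridine at 10 µM final; potency is read from the fitted curve at half-maximal effect; viability measured 16 h after compound addition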
ELG1 MMS viab – qHTS screen for small molecules that inhibit ELG1-dependent DNA repair: Hit Confirmation with MMS Viability. Cell viability with MMS, ELG1-dependent DNA repair. 33% of 670 active. shares compounds with ELG1 DNA repair. Potency, µM (series often up to 46.1 µM), inactives show at the top dose activity change, negative = viability loss, actives largely listed as cytotoxic;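 also: ELG1-luc HEK293T cells co-treated with 10 µM MMS; potency is read from the fitted curve at half-maximal effect; viability read 16 h after compound addition; % is scaled to controls: 0 for no effect and ±100 for the full control effect; nearly all actives have a fitted effect of over 60% in size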
Cell viab unstim – qHTS screen for small molecules that inhibit ELG1-dependent DNA repair: Hit Confirmation with Unstimulated Viability Assay; shares compounds with ELG1 DNA repair; cell viability counter-screen, unstimulated, luminescence; Potency, µM (top dose mostly 45.9 µM), for the others: at the highest dose activity change, negative = loss of viability, hits mostly cytotoxic; 8% of 900 active; AID 624252, 2012;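 also: potency is read from the fitted curve at half-maximal effect; compound exposure lasted 16 hours before reading; % is scaled to controls: 0 for no effect and ±100 for the full control effect; nearly all actives have a fitted effect of over 55% in size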
FLuc enzyme – qHTS screen for small molecules that inhibit ELG1-dependent DNA repair: Hit Confirmation in Biochemical Luciferin Assay | shares compounds with ELG1 DNA repair | purified firefly luciferase, luminescence counter-screen | 10% of 350 active | Potency, µM (series often up to 57.5 µM), for the others: top-dose activity, negative = inhibition, usual class: inhibitors; also: potency is read from the fitted curve at half-maximal effect; % is scaled to controls: 0 for no effect and ±100 for the full control effect
* = called active by the depositor; u = inconclusive; x = no result shown; [ ] = dose if it differs, or a comment. Unless noted, calls follow the shape of the dose curve; as a rule, active = well fitted curve in the direction sought with a large enough effect; inconclusive = small, poorly fitted or top-dose-only effect, or another doubt; inactive = no such curve, though single readings can be large; an effect the other way counts as inactive or inconclusive.

SMILES | Giardia kill | ELG1 DNA repair | RORgamma inh | p53 reactivator | BRCA1 expr up | Gal4-VP16 FLuc | ELG1-Luc inh | ELG1-Luc MMS | ELG1 5FU viab | ELG1 MMS viab | Cell viab unstim | others
COc1ccc(C2CC(c3ccncc3)=NN2c2ccc(S(N)(=O)=O)cc2)cc1 (stereo not drawn) | -5.9 | u | x | 20.4% | 91.0% | x | x | x | x | x | u
COc1cc(-c2cc(C(=O)Nc3ccc(S(=O)(=O)NCc4ccco4)cc3)c3ccccc3n2)cc(OC)c1OC | 0.9 | 2.59µM* | 20.8% | -2.5% | -44.2% | 1.2% | 1.99µM* | 3.97µM* | u | -2.4% | -17.9%
CC(C)CN(C(=O)COC(=O)c1c(Cl)ccc(Cl)c1Cl)C1CCS(=O)(=O)C1 (stereo not drawn) | 3.3 | u | 12.1% | 0.9% | 0.0% | -4.9% | x | x | x | x | x
CC(C)C(=O)N(Cc1ccccc1)c1ccccn1 | 0.1 | 6.3% | -6.1% | 0.4% | 1.4% | -2.5% | x | x | x | x | x
COc1ccc(CNC(=O)C(c2ccco2)N(Cc2cccs2)C(=O)Cc2cccs2)cc1 (stereo not drawn) | 20.4 | 14.6µM* | 21.3% | -20.6% | -48.1% | -7.7% | 15.8µM* | 15.8µM* | 6.4% | -3.6% | -14.3% | ELG1 FLuc counter=-17.1%;FLuc enzyme=-3.8%
O=C(Nc1ccc(N2CCCC2)c(Cl)c1)c1ccc([N+](=O)[O-])cc1 | -20.2 | 1.84µM* | 17.6% | 3.9% | 20.8% | -5.1% | u | -13.9% | u | -4.6% | -3.1%
O=C1C(=O)N(c2ccc(O)cc2)C(c2ccccc2[N+](=O)[O-])/C1=C(\O)c1ccccc1 (stereo not drawn) | 0.2 | 0.2% | -0.8% | 5.9% | 0.0% | -7.2% | x | x | x | x | x
Cc1cc(NC(=O)c2ccc(N3C(=O)C4C5C=CC(C5)C4C3=O)cc2)no1 (stereo not drawn) | 1.0 | -2.4% | 0.4% | -0.8% | 38.7% | 0.4% | x | x | x | x | x
CCCn1c(N2CCN(CC(=O)c3c(C)n(C)c4ccccc34)CC2)nc2c1c(=O)[nH]c(=O)n2C | -4.0 | 7.31µM* | -11.8% | -4.1% | -53.0% | -0.9% | 3.15µM* | u | u | 1.2% | -10.3% | ELG1 FLuc counter=3.1%;FLuc enzyme=2.2%
CN1C(=O)c2ccc(NC(=O)c3ccc(N4CCCCC4)c([N+](=O)[O-])c3)cc2C1=O | 5.9 | 3.66µM* | 35.5% | -3.9% | -5.6% | -1.8% | 14.1µM* | 14.1µM* | u | u | -18.0%
CCCCn1c(=O)[nH]c2nc3cc(N)ccc3nc2c1=O | -5.6 | u | 36.1% | u | u | 0.7% | x | x | x | x | x
COc1ccc(S(=O)(=O)N2CCCCC2)cc1NC(=O)c1[nH]c(C)c(C(C)=O)c1C | -1.2 | u | x | -10.7% | -16.0% | x | x | x | x | x | -19.4%
CC(=O)c1ccc(-c2cccc(C3C4C=CCCC4(C)C(=O)N3Cc3ccccc3)c2)cc1 (stereo not drawn) | -29.2 | x | -37.5% | x | x | -4.1% | x | x | x | x | x
Oc1ccc(CN2CCN(Cc3ccccc3)CC2)c2cccnc12 | -14.5 | -0.8% | 4.8% | -0.7% | -81.7% | -1.0% | x | x | x | x | x
CC(=O)N(Cc1ccccc1)Cc1nc2sc(C)c(C)c2c(=O)[nH]1 | 28.0 | -6.8% | 3.2% | -0.1% | -16.8% | 3.8% | x | x | x | x | x
O=[N+]([O-])c1cc(-c2nc(-c3ccccc3)no2)ccc1NCC1CCCO1 (stereo not drawn) | x | x | x | x | -23.2% | x | x | x | x | x | x
CC(C)(C)OC(=O)NCCCCCNC(=O)c1nc[nH]c1C(=O)NCCCCCNC(=O)OC(C)(C)C | 10.8 | 2.59µM* | x | -8.2% | 0.0% | x | 6.28µM* | 14.1µM* | u | 28.1µM* | 15.8µM*
CCOc1ccc(C(=O)Nc2cc3c(cc2N2CCCC2)n(CC)c(=O)n3CC)cc1OCC | 40.3 | u | -31.7% | -7.4% | -12.6% | -4.3% | 15.8µM* | u | 11.9% | u | u | ELG1 FLuc counter=1.8%;FLuc enzyme=-8.2%
Nc1ncnc(N2CCc3ccccc32)c1[N+](=O)[O-] | 0.7 | 1.83µM* | -25.3% | -0.2% | 23.1% | 1.4% | 1.58µM* | 7.91µM* | -10.4% | -3.4% | -19.4%
N#Cc1ccc(-c2ccccc2)nc1Sc1ccc(F)cc1 | 0.9 | 1.6% | -4.6% | 0.5% | -18.1% | -11.3% | x | x | x | x | x
CCN(CC)C(=O)[C@H]1C[C@H](CC(=O)NCCN2CCOCC2)C(=O)N2CCc3c([nH]c4ccc(Cl)cc34)[C@]12C | -23.9 | 2.1% | x | -9.1% | 2.7% | x | x | x | x | x | x
O=C1CCCC(=NNC(=O)c2cc3ccccc3cc2O)C1 | 6.1 | u | x | u | 20.6% | x | x | x | x | x | -13.6%
